The values below come from PubChem BioAssay (Tox21).

Inconclusive results are not listed. The source made the active and inactive calls. Calls follow the shape of the dose curve; as a rule, active = well fitted inhibition curve with a large enough effect in the repeat runs; inconclusive = weak or mixed curves, or effect the other way; inactive = no such curve, though single readings can be large or run the other way.
% is scaled to controls: 0 for no effect and ±100 for the full control effect.

In this test the target is Nuclear receptor ROR-gamma (Homo sapiens) (UniProt P51449). Put plainly: qHTS assay to identify small molecule antagonists of the retinoid-related orphan receptor gamma (ROR-gamma) signaling pathway (AID 1159521; also: top concentration of the series differs between compounds; nearly all actives have a fitted effect of over 50% in size). To be noted: Tet-on RORgamma CHO cells, RORE-luciferase, 16 h; series mostly up to 42.5 µM; activity change, negative = inhibition: at the top concentration. From the text:
U.S. Tox21 Program National Center for Advancing Translational Sciences [NCATS] NIH Chemical Genomics Center [NCGC] U.S. Environmental Protection Agency [EPA] National Institutes of Environmental Health Sciences [NIEHS] National Toxicology Program [NTP] U.S. Food and Drug Administration [FDA] Tox21 Assay Overview: Nuclear steroid hormone receptors are involved in many biological processes including inflammatory responses, cell proliferation, and apoptosis. Environmental factors or compounds disrupting these nuclear receptor pathways and gene expression may promote susceptibility to immunotoxicants and autoimmune diseases. One important group of these expression factors are the retinoid-related orphan receptors. To assess compounds that may interfere with the retinoid-related orphan receptor gamma (ROR-gamma) transcription factor, a cell-based luciferase assay was used. The CHO cell-based assay utilizes a TET-inducible ROR expression factor and ROR response element-LUC reporter gene. Reporter gene activity was induced using Doxycycline Hyclate and measured after 16 hr incubation. Tet-on ROR gamma CHO cells were used to screen against the Tox21 10K compound library for ROR gamma antagonists by quantification of decreased reporter gene activity in terms of decreased luminescence.
Tox21 Assay Protocol Summary: Tet-on ROR gamma CHO cells were dispensed at 1,000 cells in 4 uL of culture medium per well into white wall/solid bottom 1536-well plates using a Multidrop Combi (Thermo Scientific, Waltham, MA) dispenser. Following incubation at 37 C and 5% CO2 for 4 hr, 23 nL of compounds dissolved in DMSO, positive controls or DMSO only were transferred by a Pintool station (Kalypsys, San Diego, CA) and after 2 hr incubation at 37 C, one ul of 1 uM (final concentration) of Doxycycline Hyclate was added to all the wells by using a Flying Reagent Dispenser (FRD) (Aurora Discovery, San Diego, CA). After 16 hr incubation at 37 C and 5% CO2, 5 uL of ONE-Glo reagent (Promega Corporation, Madison, WI) was added to each assay plate using FRD. After 30 min incubation at room temperature, luminescence was quantified on a ViewLux plate reader (Perkin Elmer, Waltham, MA).
As to `CC(C)CCCC(C)N` (stereo not given), the “activity change, negative = inhibition” value was -8.34% (inactive).

With `CC(=O)Nc1ccc(S(N)(=O)=O)cc1`, the “activity change, negative = inhibition” value is 15% [at 92.4 µM] (inactive).

Take `NC(=O)Nc1ccccc1`: the “activity change, negative = inhibition” value is 1.3% [at 92.4 µM] (inactive).

With `CC1=CC(C)C(C=O)CC1` (stereo not given), the “activity change, negative = inhibition” value is -4.05% [at 92.4 µM] (inactive).

Regarding `CC1(C)CO[C@@H](CC(=O)O)CN1`, the “activity change, negative = inhibition” value is 20.4% (inactive).

With `N=C(N)c1ccc2cc(OC(=O)c3ccc(N=C(N)N)cc3)ccc2c1`, the “activity change, negative = inhibition” value is -8.78% (inactive).

With `CCCCOCCOCCOCc1cc2c(cc1CCC)OCO2`, the “activity change, negative = inhibition” value is -22.1% (inactive).

Consider `CCN(Cc1ccncc1)C(=O)C(CO)c1ccccc1` (stereo not given), for which the “activity change, negative = inhibition” value is 75.6% (inactive).

For the compound `CC(C)=CCCC(C)CC(=O)O` (stereo not given), the “activity change, negative = inhibition” value is 14.2% [at 92.4 µM] (inactive).

Consider `FC1(F)C(F)(F)C(F)(F)C2(F)C(F)(F)C(F)(F)C(F)(F)C(F)(F)C2(F)C1(F)F` (stereo not given), for which the “activity change, negative = inhibition” value was 19.3% (inactive).

Take `O=C(O)CNC(=O)c1ccc([N+](=O)[O-])cc1`: the “activity change, negative = inhibition” value was 29.9% [at 92.4 µM] (inactive).

Consider `CS(=O)(=O)O`, for which the “activity change, negative = inhibition” value is 43.3% [at 92.4 µM] (inactive).

`C=CCS(=O)(=O)O`: the “activity change, negative = inhibition” value is 5.8% [at 92.4 µM] (inactive).

Turning to `O=C(O)CCCl`, the “activity change, negative = inhibition” value was 69.8% [at 92.4 µM] (inactive).

Take `CC(=O)c1ccccc1O`: the “activity change, negative = inhibition” value is 9.32% [at 92.4 µM] (inactive).

With `C1OCOCO1`, the “activity change, negative = inhibition” value is -14.8% [at 92.4 µM] (inactive).

Take `CCCCOCCOCCOCCCC`: the “activity change, negative = inhibition” value is -0.541% [at 92.4 µM] (inactive).

In the case of `CO[Si](CCCOCC1CO1)(OC)OC` (stereo not given), the Potency entry is “inactive”.

As for `O=C(O)CCCc1ccccc1`, the “activity change, negative = inhibition” value was 40.1% (inactive).

In the case of `C=C[Si](OC(=C)C)(OC(=C)C)OC(=C)C`, the “activity change, negative = inhibition” value was -0.0869% [at 92.4 µM] (inactive).

In the case of `O=S(O)CO`, the “activity change, negative = inhibition” value was -21.9% [at 92.4 µM] (inactive).

As for `CCCCCCCCS(=O)(=O)Cl`, the “activity change, negative = inhibition” value is -8.1% [at 92.4 µM] (inactive).

Regarding `C[C@H]1C[C@@H](O)CC(C)(C)C1`, the “activity change, negative = inhibition” value is -8.75% [at 92.4 µM] (inactive).

Take `COC(=O)NN`: the “activity change, negative = inhibition” value is 0.172% [at 92.4 µM] (inactive).

In the case of `C[C@](N)(Cc1ccc(O)cc1)C(=O)O`, the activity change, negative = inhibition was 10.5% [at 8.39 µM] (inactive).

As for `C=C1CC[C@H]2C[C@@H]1C2(C)C`, the “activity change, negative = inhibition” value was 7.9% [at 92.4 µM] (inactive).

On to `c1ccc([C@H]2CN3CCSC3=N2)cc1`, for which the “activity change, negative = inhibition” value was 20.8% (inactive).

With `C=C(C)CS(=O)(=O)O`, the “activity change, negative = inhibition” value is 2.19% [at 92.4 µM] (inactive).

For `CC1(C)C(O)C(C)(C)C1O` (stereo not given), the “activity change, negative = inhibition” value is 4.61% [at 92.4 µM] (inactive).

For `Nc1c2c(nc3ccccc13)CCCC2O` (stereo not given), the “activity change, negative = inhibition” value is 6.02% (inactive).

For `CCCCCCCCCCCC`, the “activity change, negative = inhibition” value was -1.68% [at 92.4 µM] (inactive).

With `O=C(CCCN1CCC(O)(c2cccc(C(F)(F)F)c2)CC1)c1ccc(F)cc1`, the “activity change, negative = inhibition” value was -0.496% (inactive).

Take `CC(C)NC(=O)NC(C)C`: the “activity change, negative = inhibition” value is -0.367% [at 92.4 µM] (inactive).

As to `CCSC(=O)N(CC(C)C)CC(C)C`, the “activity change, negative = inhibition” value was 0.515% [at 92.4 µM] (inactive).

On to `Cc1c(O)cccc1O`, for which the “activity change, negative = inhibition” value was -19.1% [at 92.4 µM] (inactive).

With `CO/N=C(/C(=O)N[C@@H]1C(=O)N2C(C(=O)OCOC(=O)C(C)(C)C)=C(C)CS[C@H]12)c1csc(N)n1`, the “activity change, negative = inhibition” value is -9.69% (inactive).

Regarding `CCC(=O)OC(C)c1ccccc1` (stereo not given), the “activity change, negative = inhibition” value was 11% [at 92.4 µM] (inactive).

`Nc1cc(=O)[nH]c(N)n1`: the “activity change, negative = inhibition” value is 9.42% (inactive).

For `CC(C)(CC(=O)O)C(=O)O`, the “activity change, negative = inhibition” value was -10.5% [at 92.4 µM] (inactive).

`NC(=O)c1ccc([N+](=O)[O-])cc1`: the “activity change, negative = inhibition” value is -0.294% [at 92.4 µM] (inactive).
